Shown are actives, neighbours in structure and some others; about 12% of the full set was active somewhere.
BAZ2B block – BAZ2B (human) inhibition. AID 504333. Potency, µM (highest dose often 114 µM), without a hit: top-dose activity change, negative = inhibition, actives largely listed as inhibitors. AlphaScreen BAZ2B-H3K14Ac peptide displacement. Q9UIF8. 360,000 tested, 4.4% active; further: on the % scale 0 is the no-effect control and ±100 the full control effect; nearly all actives have a fitted effect of over 60% in size
Target sequence (Q9UIF8 whole entry, looked up): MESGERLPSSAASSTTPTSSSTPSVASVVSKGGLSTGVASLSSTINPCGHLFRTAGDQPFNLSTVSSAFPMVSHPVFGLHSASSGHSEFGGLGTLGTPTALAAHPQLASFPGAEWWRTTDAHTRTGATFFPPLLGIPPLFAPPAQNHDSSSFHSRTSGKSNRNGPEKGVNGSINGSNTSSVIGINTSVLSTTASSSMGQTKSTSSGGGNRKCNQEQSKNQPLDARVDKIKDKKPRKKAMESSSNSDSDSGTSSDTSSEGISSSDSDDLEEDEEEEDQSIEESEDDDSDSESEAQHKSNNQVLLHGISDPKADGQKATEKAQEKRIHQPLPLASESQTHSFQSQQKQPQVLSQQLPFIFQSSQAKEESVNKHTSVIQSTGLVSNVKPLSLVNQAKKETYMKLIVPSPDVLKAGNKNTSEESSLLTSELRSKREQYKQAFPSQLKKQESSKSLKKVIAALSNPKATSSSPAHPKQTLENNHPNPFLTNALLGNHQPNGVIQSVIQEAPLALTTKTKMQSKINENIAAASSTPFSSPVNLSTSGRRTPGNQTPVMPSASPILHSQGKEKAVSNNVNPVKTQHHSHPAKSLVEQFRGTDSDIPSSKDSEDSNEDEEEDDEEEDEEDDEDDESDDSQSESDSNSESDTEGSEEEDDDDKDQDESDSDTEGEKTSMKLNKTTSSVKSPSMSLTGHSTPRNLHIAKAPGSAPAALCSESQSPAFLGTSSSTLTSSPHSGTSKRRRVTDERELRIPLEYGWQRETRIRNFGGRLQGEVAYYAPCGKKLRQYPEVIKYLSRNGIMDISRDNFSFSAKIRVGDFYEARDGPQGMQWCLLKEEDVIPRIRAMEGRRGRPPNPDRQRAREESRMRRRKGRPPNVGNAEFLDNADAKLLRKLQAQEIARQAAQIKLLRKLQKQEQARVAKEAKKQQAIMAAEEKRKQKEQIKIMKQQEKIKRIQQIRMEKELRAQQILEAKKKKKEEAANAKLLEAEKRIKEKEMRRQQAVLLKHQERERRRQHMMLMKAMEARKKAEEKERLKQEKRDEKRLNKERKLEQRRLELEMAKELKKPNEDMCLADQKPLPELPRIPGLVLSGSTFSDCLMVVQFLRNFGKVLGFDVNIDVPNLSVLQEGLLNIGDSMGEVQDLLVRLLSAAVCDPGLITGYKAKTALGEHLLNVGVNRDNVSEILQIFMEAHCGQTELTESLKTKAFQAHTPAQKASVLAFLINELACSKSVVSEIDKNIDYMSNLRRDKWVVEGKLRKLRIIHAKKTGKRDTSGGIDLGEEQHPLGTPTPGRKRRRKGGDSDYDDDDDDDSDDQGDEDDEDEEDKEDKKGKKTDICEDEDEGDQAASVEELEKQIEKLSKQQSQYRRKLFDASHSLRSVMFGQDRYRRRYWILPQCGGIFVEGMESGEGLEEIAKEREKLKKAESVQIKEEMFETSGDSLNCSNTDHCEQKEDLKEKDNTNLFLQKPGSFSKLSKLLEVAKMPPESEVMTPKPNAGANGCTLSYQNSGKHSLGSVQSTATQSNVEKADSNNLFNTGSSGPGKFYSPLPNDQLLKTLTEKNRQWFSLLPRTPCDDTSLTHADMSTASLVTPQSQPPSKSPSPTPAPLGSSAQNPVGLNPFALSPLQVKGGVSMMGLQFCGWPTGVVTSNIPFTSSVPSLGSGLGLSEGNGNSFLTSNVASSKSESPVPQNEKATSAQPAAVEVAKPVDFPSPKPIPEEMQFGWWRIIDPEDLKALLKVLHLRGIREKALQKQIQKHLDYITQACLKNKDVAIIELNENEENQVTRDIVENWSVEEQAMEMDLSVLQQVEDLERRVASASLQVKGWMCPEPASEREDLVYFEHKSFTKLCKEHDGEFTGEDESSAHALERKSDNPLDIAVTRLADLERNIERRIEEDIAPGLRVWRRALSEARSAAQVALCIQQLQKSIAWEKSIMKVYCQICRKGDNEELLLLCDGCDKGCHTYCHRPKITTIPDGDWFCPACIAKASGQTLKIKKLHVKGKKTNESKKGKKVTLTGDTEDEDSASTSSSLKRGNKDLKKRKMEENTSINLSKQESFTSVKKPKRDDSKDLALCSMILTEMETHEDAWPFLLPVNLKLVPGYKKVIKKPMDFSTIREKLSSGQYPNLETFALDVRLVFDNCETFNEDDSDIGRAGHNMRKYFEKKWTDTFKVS
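AlphaScreen displacement: compounds (up to 110uM) incubated 30 min at room temperature with a preformed 50 nM BAZ2B/50 nM biotinylated H3K14Ac peptide complex in PBS pH 7.4 with Tween-20. Donor and acceptor beads at 10 ug/mL final added, 20 min light-protected before reading.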
G9a inh – G9a (human) methyltransferase inhibition. G9a H3K9 monomethylation, AlphaScreen, 2 h. Potency, µM (top dose mostly 102 µM), inactives show at the top dose activity, negative = inhibition, most hits filed as inhibitors. 350,000 tested, 8.8% active. AID 504332; further: on the % scale 0 is the no-effect control and ±100 the full control effect; nearly all actives have a fitted effect of over 75% in size
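Methyltransferase reactions run at room temperature for 2 h (20 nM enzyme, 500 nM biotin-H3K9 peptide, 20 uM SAM) after a 15 min compound preincubation; product detected by AlphaScreen beads and anti-H3K9me1 antibody.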
Sfp PPTase inh – inhibitors of Bacillus subtilis Sfp phosphopantetheinyl transferase; Q9F4F7; Biochemical Sfp PPTase activity, qHTS; Potency, µM, inactives show largest response in the series, negative = inhibition, most hits filed as inhibitors; 310,000 tested, 3.5% active; AID 1490;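 further: the enzyme is Sfp with the accession as filed and its product quenches rhodamine fluorescence; 0% = enzyme reaction without inhibitor and -100% = no enzyme wells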
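Reaction rates are the 30-min fluorescence difference (ex 525, em 598 nm) in wells containing 15 nM Sfp, 5 uM rhodamine-CoA and 12.5 uM BHQ-2-YbbR at pH 7.6 with 10 mM MgCl2.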
JMJD2A Tudor inh – inhibitors of human JMJD2A Tudor domain. 390,000 tested, 4.4% active. AID 504339. AlphaScreen JMJD2A-Tudor / H3K4me3 peptide binding. Potency, µM (titrated, usually from 114 µM), for the others: top-dose activity change, negative = inhibition, actives largely listed as inhibitors. O75164; further: on the % scale 0 is the no-effect control and ±100 the full control effect; nearly all actives have a fitted effect of over 50% in size
HP1b binding inh – blocks HP1-beta chromodomain binding to methylated histone tails; P83916; AlphaScreen HP1-beta / biotin-H3K9me3 peptide binding; Potency, µM (top dose mostly 114 µM), for the others: top-dose activity change, negative = inhibition, actives largely listed as inhibitors; 390,000 tested, 0.56% active; AID 540317; further: nearly all actives have a fitted effect of over 70% in size
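HP1-beta protein (50 nM final) preincubated 30 min at room temperature with biotinylated H3(1-18)K9me3 peptide (50 nM) in PBS pH 7.4, 0.01% Tween-20, then compound added for 30 min. AlphaScreen streptavidin donor/nickel chelate acceptor beads (10 ug/mL final), 30 min dark, luminescence read.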
* = called active by the depositor; ? = inconclusive; nt = no result given; [ ] = remark or other dose. The call rests on the fitted dose curve; in most records, active means well fitted curve in the direction sought with a large enough effect; inconclusive means small, poorly fitted or top-dose-only effect, or another doubt; inactive means no such curve, though single readings can be large; an effect the other way counts as inactive or inconclusive. Potency means the concentration at half of the fitted maximal effect.

SMILES	BAZ2B block	G9a inh	Sfp PPTase inh	JMJD2A Tudor inh	HP1b binding inh
N#CCCN(Cc1ccccc1)C(=S)NC(=O)c1ccccc1	-32%	?	-27%	?	15%
CC1=Nn2c(nnc2-c2cc(-c3ccccc3)n[nH]2)SC1	11%	14µM*	-1%	0%	43%
Cc1ccccc1NC(=O)C1c2cccc[n+]2CC(=O)N1c1c(C)cccc1C (stereo unspecified)	45µM*	5.6µM*	50µM*	50µM*	?
COc1ccccc1CNC(=O)[C@H](C)NC(=O)[C@@H]1Cc2ccccc2CN1	-19%	?	11%	-3%	69%
CCSc1ccc2nnc(-c3ccc(F)cc3)n2n1	0%	18µM*	4%	8%	47%
C=CCOc1ccc2ccccc2c1CNn1cn[nH]c1=S	-9%	nt	-7%	?	31%
COc1ccc(CCNC(=O)c2ccc(-n3c(C)cc4c3CCC(C)C4)cc2)cc1OC (stereo unspecified)	-21%	-33%[59 µM]	nt	-27%	-10%
CNc1ccc(/C=C/C(=O)c2cccc3ccccc23)cc1[N+](=O)[O-]	7.1µM*	10µM*	0%	8.9µM*	16µM*
CCN1C(=C2C(=O)c3ccccc3C2=O)C=Cc2ccccc21	-38%	-20%	5%	-28%	38%
COC(=O)CC1c2ccccc2C=C(C2CC2)N1C(=O)OC (stereo unspecified)	nt	nt	-4%	nt	nt
COc1ccc(N(CC(=O)NCc2ccco2)S(C)(=O)=O)cc1	-2%	?	9%	-11%	26%
COC(=O)c1sccc1S(=O)(=O)N(CC(=O)NCc1ccc(C)cc1)c1ccc(C)c(C)c1	-1%	14%[59 µM]	nt	-25%	-15%
Cc1cc2c(cc1C)N[C@]1(C[C@H]3CCCC(=O)N4CC[C@@H](C1)[C@@H]34)C(=NC(C)(C)CC(C)(C)C)N2	nt	nt	nt	22µM*	?
CCN(CC)S(=O)(=O)c1cccc(N=Nc2sc(N)nc2C)c1	11µM*	40µM*	-2%	35µM*	?
Cc1cc(C(=O)COC(=O)c2nn(C)c(=O)c3ccccc23)c(C)n1C	nt	nt	nt	-7%	20%[57 µM]
C=C1CCN(C(CC(C)C)C(=O)O)S(=O)(=O)c2ccccc21 (stereo unspecified)	nt	nt	14%	-19%	23%
CCOC(=O)C1CCCN(S(=O)(=O)CCNC(=O)c2cccc(OC)c2)C1 (stereo unspecified)	-7%	11µM*	nt	-32%	34%
CC(C)c1cc[n+](-c2nc([O-])sc2C=O)cc1	79µM*	?	40µM*	35µM*	20%
CN1C(=S)N(c2ccccc2)C(=O)/C1=C/c1ccco1	-34%	10µM*	-44%	-28%	6%
Cc1cc2c(s1)c1cnn(Cc3c(Cl)cccc3Br)c(=O)c1n2C	nt	nt	nt	-5%	nt
C/C(CCC(=O)OC[C@@H]1O[C@H](C#Cc2ccccc2)C=C[C@@H]1Oc1ccc(C)cc1)=N/O[C@@H](C)c1cn([C@H](CO)Cc2ccccc2)nn1	nt	nt	13%	nt	nt
C#CCOCCOCCOCCNc1nc(N2CCN(C(=O)Cn3cc(CC(C)O)nn3)CC2)nc(N2CCN(C(=O)Cn3cc(CC(C)O)nn3)CC2)n1 (stereo unspecified)	-5%	?	23%	-2%	30%
Cn1nc(C(=O)Nc2ccc(S(=O)(=O)N3CCCCC3)cc2)c2ccccc2c1=O	-27%	?	-2%	-19%	14%
Nc1nc(CN2CCC(Cc3ccccc3)CC2)nc(Nc2ccccc2)n1	-37%	-13%[12.7 µM]	14%	?	15%
Cc1noc(/C=C/c2ccccc2F)c1S(=O)(=O)N1CCC(C(=O)N(C)Cc2ccco2)CC1	-6%	2%[59 µM]	nt	-11%	17%[57 µM]
SMILES	BAZ2B block	G9a inh	Sfp PPTase inh	JMJD2A Tudor inh	HP1b binding inh
CSc1ccccc1OCc1cc(C(=O)N2CCc3[nH]cnc3C2c2ccccn2)no1 (stereo unspecified)	56µM*	?	12%	18µM*	?
CC(C)(C)c1ccc(-c2n[nH]c(=S)n2CC2CCCO2)cc1 (stereo unspecified)	-19%	7.9µM*	-27%	32µM*	0%
COc1cc(OC)cc(-c2nnc(SCC(=O)c3ccc([N+](=O)[O-])cc3)o2)c1	-17%	6%[59 µM]	nt	2%	44%
Cc1ccc(CNC(=O)CC2Nc3c4ccccc4nc(=S)n3C2=O)cc1 (stereo unspecified)	-25%	-31%	-22%	nt	nt
COc1cccc(C(=O)N2c3ccc(C)cc3C(C)(c3ccccc3)CC2(C)C)c1 (stereo unspecified)	-14%	5%[59 µM]	nt	-16%	12%
COC(=O)C1=C(C)NC(=S)NC1c1ccc(-c2ccccc2C(=O)OC)o1 (stereo unspecified)	-39%	8.9µM*	?	-29%	5%
CCN(CC)C(=O)C1CCCN(C/C=C/c2ccccc2)C1 (stereo unspecified)	56µM*	10µM*	-30%	4.5µM*	?
CC(=O)c1ccc(NC(=O)/C=C/c2ccc(C)o2)cc1	?	11µM*	nt	50µM*	?
O=C(c1ccco1)N1CCN(C(=O)c2ccc(-c3ccc([N+](=O)[O-])cc3)o2)CC1	nt	nt	nt	40µM*	-33%
COc1ccc(NC(=O)/C=C/c2ccc(C)o2)cc1S(=O)(=O)N1CCOCC1	?	6.3µM*	50µM*	-17%	-4%
CCC(C)Cn1c(/C=C/c2ccccc2)nc2ccccc21 (stereo unspecified)	146%	131%[59 µM]	nt	133%	165%
CC/C(=N/Nc1cccc(Cl)c1)c1cnnc(SC)n1	2%	6%[59 µM]	-7%	?	27%
COc1cccc(CNCC2CCCO2)c1 (stereo unspecified)	12%	3%[0.501 µM]	11%	6%	40%
O=C(CSc1nnc(-c2ccccc2Cl)n1Cc1ccco1)Nc1ccc2c(c1)OCCO2	-37%	-40%[59 µM]	-3%	-11%[11.4 µM]	21%
Cc1ccc(/C=C/c2ccc3cccc(O)c3n2)s1	30%	28µM*	1%	-1%	28%
CCOC(=O)c1ccc(NC(=O)c2ccccc2[N+](=O)[O-])cc1	-21%	-40%[59 µM]	-4%	-32%[57.1 µM]	?
CC(C)C[C@@H](CN)NC(=O)c1nc[nH]c1C(=O)N[C@@H](Cc1c[nH]c2ccccc12)C(=O)CNC[C@H](C)NC(=O)c1nc[nH]c1C(=O)N[C@@H](CC(=O)O)C(=O)O	nt	nt	nt	56µM*	21%
N#Cc1nc(Nc2ccc(C(F)(F)F)cc2)nc(NC2CCCC2)n1	nt	nt	nt	-12%	nt
COc1ccc(Cc2cnc(N)nc2N)cc1OC	nt	-5%[12.7 µM]	-1%	nt	nt
Cc1ccc(NC2=C(Cl)C(=O)OC2NC(=O)c2ccccc2)cc1 (stereo unspecified)	-5%	26%[59 µM]	3%	-8%[57.1 µM]	15%
Cc1noc(C)c1C(=O)Nc1cccc(S(=O)(=O)N2CCCCC2)c1	-4%	2%[59 µM]	nt	0%	32%
CC1OC2(C)OC(=N)C1(C#N)C(C#N)(C#N)C2c1ccccc1 (stereo unspecified)	-18%	-6%[59 µM]	-3%	-6%	23%
O=C(CSc1ccc(Cl)cc1)c1ccco1	nt	?	45µM*	79µM*	?
CN(C(=S)NCCN1CCOCC1)C(c1ccccc1)c1ccccc1	50µM*	20µM*	-25%	10µM*	?
Cc1ccc(NC(=O)COC(=O)/C=C/c2cccc(Cl)c2)cc1S(=O)(=O)N1CCOCC1	7%	40µM*	17%	-22%	19%
CCOC(=O)N1CCN(Cc2nc3ccc([N+](=O)[O-])cc3c(=O)n2-c2ccccc2F)CC1	-37%	79µM*	-26%	-8%	13%
CCC(CC)c1nnc(NC(=O)COc2ccc3c(c2)OCO3)s1	?	8.9µM*	25µM*	?	?
